Results taken from PubChem BioAssay (Tox21).
Inconclusive results are not listed. A call without a number means that no potency is given here. Calls of active or inactive are those of the source. Calls come from the whole dose curve; as a rule, active = well fitted cell-killing curve with a large enough effect in the repeat runs; inconclusive = weak or mixed curves, or effect the other way; inactive = flat fitted curve, though single readings scatter.
Potency is the fitted concentration of half-maximal effect.

Assay: cAMP Responsive Elements (CRE) small molecule agonists, cell-based qHTS assay: qHTS cell viability counter screen (AID 2060914); note: nearly all actives have a fitted effect of over 50% in size
Details: CRE-bla HEK293T viability, CellTiter-Glo luminescence, 5 h; series mostly up to 92.4 µM
Method in brief: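 CRE-bla HEK293T cells in 10% dialyzed FBS medium were exposed to compounds for 3 h at 37C after 18 h plating. CellTiter-Glo was then added in the same wells, and luminescence was read after 30 min at room temperature.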
With `C#C[C@]1(OC(C)=O)CC[C@H]2[C@@H]3CCC4=C[C@@H](OC(C)=O)CC[C@@H]4[C@H]3CC[C@@]21C` the Potency was “inactive”.
With `O=C(O)c1cc(Br)c(O)c(Br)c1` the Potency was “inactive”.
With `Cc1cc(O)c2c(c1)C(=O)c1cccc(O)c1C2=O` the Potency was “inactive”.
In the case of `CCCCN(CCCC)CC(O)c1cc(Cl)cc2c1-c1ccc(Cl)cc1/C2=C/c1ccc(Cl)cc1` (stereo not given), the Potency is reported as “inactive”.
In the case of `Cc1cccc(C)c1O`, the Potency is reported as “inactive”.
For `CCCCCCCC/C=C\CCCCCCCCOCCO`, the Potency was 63.1 µM (active).
With `CCCCCCCC/C=C\CCCCCCCC(=O)OCCOC(=O)CCCCCCC/C=C\CCCCCCCC` the Potency was “inactive”.
For `C=CCCCCCCCCCCCC`, the Potency was “inactive”.
With `C/C=C/C(=O)Oc1c(CCCCCC(C)C)cc([N+](=O)[O-])cc1[N+](=O)[O-]` the Potency was “inactive”.
For `Clc1ccc(C(Cn2ccnc2)OCc2c(Cl)cccc2Cl)c(Cl)c1` (stereo not given), the Potency was “inactive”.
In the case of `Cn1c(=O)c2[nH]c(Br)nc2n(C)c1=O`, the Potency is reported as “inactive”.
With `O=c1cc(-c2ccccc2)oc2cc(O)cc(O)c12` the Potency was “inactive”.
In the case of `COC(=O)c1cccc(Cl)c1`, the Potency is reported as “inactive”.
In the case of `CN1CCN(CCCN2c3ccccc3Sc3ccc(C(F)(F)F)cc32)CC1`, the Potency is reported as “inactive”.
With `O=C(N[C@@H](c1ccccc1)[C@@H]1CCCCN1)c1cccc(C(F)(F)F)c1Cl` the Potency was “inactive”.
For `C=C[C@@H](C)CCC=C(C)C`, the Potency was “inactive”.
With `Cc1cccc(C(C)(C)C)c1O` the Potency was “inactive”.
In the case of `CCCCCC(=O)CC`, the Potency is reported as “inactive”.
With `C=C(C)C(=O)OCCCCCCCCCCCC` the Potency was “inactive”.
With `CCOC(=N)CC(=O)OCC` the Potency was “inactive”.
For `O=C(O)Cc1c(Cl)ccc(Cl)c1Cl`, the Potency was “inactive”.
With `CC(C)c1ccc2c(c1)CC[C@H]1[C@](C)(CN)CCC[C@]21C` the Potency was “inactive”.
With `CCCCCCCCCCCCCCCO` the Potency was “inactive”.
With `CC1=C(O)C(=O)OC1C` (stereo not given) the Potency was “inactive”.
In the case of `Cc1cccc(C)c1NC(=O)c1ccccc1C(=O)O`, the Potency is reported as “inactive”.
In the case of `CCCc1cc(=O)[nH]c(=S)[nH]1`, the Potency is reported as “inactive”.
With `c1ccc2c(c1)Oc1ccccc1S2` the Potency was “inactive”.
For `CNCCC(Oc1ccc(C(F)(F)F)cc1)c1ccccc1` (stereo not given), the Potency was “inactive”.
In the case of `Cc1ncc(CO)c(CN)c1O`, the Potency is reported as “inactive”.
With `Cc1ccc2c(c1)OCC(=O)CO2` the Potency was “inactive”.
For `N#CSCSc1nc2ccccc2s1`, the Potency was “inactive”.
For `CC(C)(C)c1n[nH]c(=S)n(N)c1=O`, the Potency was “inactive”.
For `Cc1cc(N)n(-c2ccccc2)n1`, the Potency was “inactive”.
With `CC(C)(C)c1ccc(N)cc1` the Potency was “inactive”.
In the case of `CC(C)(O)C(=O)c1ccccc1`, the Potency is reported as “inactive”.
With `CC(=O)O[C@]1(C(C)=O)CC[C@H]2[C@@H]3C=C(Cl)C4=CC(=O)CC[C@]4(C)[C@H]3CC[C@@]21C` the Potency was “inactive”.
With `CO[Si](CCCCl)(OC)OC` the Potency was “inactive”.
In the case of `C=C1CC/C=C(\C)CC[C@@H]2[C@@H]1CC2(C)C`, the Potency is reported as “inactive”.
With `NC/C=C/C(=O)O` the Potency was “inactive”.
With `CCOC(=O)CN` the Potency was “inactive”.
